Test results published in the OligoGym collection.

target: SEZ6L; assay: pooled miR-30 sensor sort-seq; sequence = guide strand; conditions: shRNA
Further: reference of the scale not given here.

Sequence	sensor-assay potency score (higher = more potent)
TTGTCATGCAGCAACAGCCTCT	-0.492
TTATAGGTCGGGTCGGATGTAG	-0.637
TCGAGTGATCCACCTCTCCGGG	-1
TCGGACGTGAACTCGATGCGGA	-0.799
TGGAATAGTAGCGACATCTTGT	-0.571
TTGGAGAAGCTCACACTGCAGA	-0.466
TAGATGGTCAAGATGTCACTGT	-0.115
TAGACTGTCACGTTGTATGTGC	0.1
TCCAGATACAATCTTCACCTTC	-0.983
TTGGTATCCATTTTCAGGCAGC	-0.526

target: SFRP4; assay: as above; conditions: shRNA

Sequence	sensor-assay potency score (higher = more potent)
TAGACAGGCAGCTCGTCGCAGG	-0.454
TTGTCCTGAACTGTTCTCCGCT	0.199
TATCCACTTAACATCCTCCGGG	0.611
TTTACATCCACCACCGTTGTGA	0.315
TTTACACTTGCACCGATCGGGG	-0.824
TTTTACACTTGCACCGATCGGG	0.497
TTACTAAGCTGATCTCTCCATT	-0.515
TTTTCTTCTTGTCCTGAACTGT	-0.361
TTGGCATGAATAACATAGCTGT	-0.164
TTTACTAAGCTGATCTCTCCAT	-0.0154
TATGGATCTTTTACTAAGCTGA	-0.661
TTTTCAAGAAGCATCATCCTTG	0.0999
